The supplement of paper PMC9023506
Counter-ions that a name gives are not always drawn.

Tested on: Danio rerio larvae (5 dpf)
Experiment: activity during first hour (no stimuli), difference vs DMSO (percentage points (treated minus DMSO)); higher = more of the behaviour than the DMSO vehicle control
Settings: 10 µM; exposure time: 3 h pre-incubation + 3 h imaging
Description: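 5-dpf wild-type zebrafish larvae were imaged in 96-well plates. They were treated with 190 Tocris FDA-approved drugs at 10 µM (1 µl/ml DMSO) for 3 h before and 3 h during imaging at 28.5 °C, 48 larvae per drug. Automated image analysis gave % time moving and optomotor responses. Values are drug group mean minus DMSO vehicle mean (n=844), in percentage points, for 10 behaviours.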

Row | SMILES | activity during first hour
1 | CCC(=O)O[C@]1(C(=O)SCF)[C@H](C)C[C@H]2[C@@H]3C[C@H](F)C4=CC(=O)C=C[C@]4(C)[C@@]3(F)[C@@H](O)C[C@@]21C [Fluticasone propionate] | 7.17
2 | CCc1c2c(nc3ccc(OC(=O)N4CCC(N5CCCCC5)CC4)cc13)-c1cc3c(c(=O)n1C2)COC(=O)[C@]3(O)CC | -4.43
3 | CCN(Cc1ccncc1)C(=O)C(CO)c1ccccc1 (stereo not given) [Tropicamide] | -5.17
4 | CCOC(=O)[C@H](CCc1ccccc1)N[C@H]1CCc2ccccc2N(CC(=O)O)C1=O [Benazepril hydrochloride] | 1.65
5 | COc1ccc(-c2ccc3cc(C(=O)O)ccc3c2)cc1C12CC3CC(CC(C3)C1)C2 [Adapalene] | -0.0907
6 | Nc1ncn([C@@H]2O[C@H](CO)[C@@H](O)[C@H]2O)c(=O)n1 [5-Azacytidine] | 4.78
7 | Cc1cc(C2CCCCC2)n(O)c(=O)c1 [Ciclopirox] | 2.44
8 | C[C@H]1C[C@@H]2[C@H]([C@@H](O)C[C@@]3(C)[C@H]2CC[C@]3(O)C(=O)CO)[C@@]2(C)C=CC(=O)C=C12 [Methylprednisolone] | 0.814
9 | COc1cc([C@@H]2c3cc4c(cc3[C@@H](O[C@@H]3O[C@@H]5CO[C@@H](C)O[C@H]5[C@H](O)[C@H]3O)[C@H]3COC(=O)[C@H]23)OCO4)cc(OC)c1O [Etoposide] | 3.81
10 | NC(=O)OCC(COC(N)=O)c1ccccc1 [Felbamate] | -2.12
11 | CN(C)CCc1c[nH]c2ccc(C[C@H]3COC(=O)N3)cc12 [Zolmitriptan] | 7.82
12 | O=C(Nc1c(Cl)cncc1Cl)c1ccc(OC(F)F)c(OCC2CC2)c1 [Roflumilast] | -15.3
13 | OCc1cc(C(O)CNCCCCCCOCCCCc2ccccc2)ccc1O (stereo not given) [Salmeterol xinafoate] | 14.1
14 | COc1ccccc1OCCNCC(O)COc1cccc2[nH]c3ccccc3c12 (stereo not given) [Carvedilol] | -9.72
15 | CN1CC[C@@H](NC(=O)Nc2ccc(C#N)cc2)C[C@@H]1c1nc2ccccc2[nH]1 | -8.92
16 | CCOc1ccccc1OCCN[C@H](C)Cc1ccc(OC)c(S(N)(=O)=O)c1 [Tamsulosin hydrochloride] | 7.36
17 | CCCCNc1cc(C(=O)O)cc(S(N)(=O)=O)c1Oc1ccccc1 [Bumetanide] | 3.74
18 | COc1cc2nc(N3CCN(C(=O)C4COc5ccccc5O4)CC3)nc(N)c2cc1OC (stereo not given) [Doxazosin mesylate] | -2.96
19 | N#C[C@@H]1C[C@@H]2C[C@@H]2N1C(=O)[C@@H](N)C12CC3CC(CC(O)(C3)C1)C2 [Saxagliptin hydrochloride] | 1.74
20 | Nc1nc2[nH]cc(CCc3ccc(C(=O)N[C@@H](CCC(=O)O)C(=O)O)cc3)c2c(=O)[nH]1 [Pemetrexed] | 1.38

Row | SMILES | activity during first hour
21 | CC(=O)O[C@H]1C(=O)[C@@]2(C)[C@H]([C@H](OC(=O)c3ccccc3)[C@]3(O)C[C@H](OC(=O)[C@H](O)[C@@H](NC(=O)c4ccccc4)c4ccccc4)C(C)=C1C3(C)C)[C@]1(OC(C)=O)CO[C@@H]1C[C@@H]2O [Taxol] | 1.84
22 | CN1CCC[C@@H]1Cc1c[nH]c2ccc(CCS(=O)(=O)c3ccccc3)cc12 [Eletriptan hydrobromide] | 4.26
23 | COc1ccc([C@@H]2Sc3ccccc3N(CCN(C)C)C(=O)[C@@H]2OC(C)=O)cc1 [Diltiazem hydrochloride] | -3.56
24 | C/C(O)=C(\C#N)C(=O)Nc1ccc(C(F)(F)F)cc1 [Teriflunomide] | -8.27
25 | NS(=O)(=O)c1cc2c(cc1Cl)NC(C1CC3C=CC1C3)NS2(=O)=O (stereo not given) [Cyclothiazide] | 0.422
26 | C=C1[C@H](CO)[C@@H](O)C[C@@H]1n1cnc2c(=O)[nH]c(N)nc21 [Entecavir] | -1.96
27 | CCCCC(=O)N(Cc1ccc(-c2ccccc2-c2nnn[nH]2)cc1)[C@H](C(=O)O)C(C)C [Valsartan] | 4.88
28 | CC(C)(C(=O)c1cccnc1)c1cccnc1 [Metyrapone] | -5.92
29 | O=C(O)C[C@H](O)C[C@H](O)/C=C/c1c(C2CC2)nc2ccccc2c1-c1ccc(F)cc1 [Pitavastatin calcium] | -0.557
30 | CC(C)(C#N)c1cc(Cn2cncn2)cc(C(C)(C)C#N)c1 [Anastrozole] | 3.37
31 | Cc1cccc(C)c1OCC(C)N (stereo not given) [Mexiletine hydrochloride] | 4.51
32 | O=C(O)CCCc1ccccc1 [Sodium 4-Phenylbutyrate] | 3.48
33 | COCCc1ccc(OCC(O)CNC(C)C)cc1 (stereo not given) [Metoprolol tartrate] | 5.56
34 | Nc1ncn([C@H]2C[C@H](O)[C@@H](CO)O2)c(=O)n1 [Decitabine] | 0.325
35 | CN1CCN(CCCN2c3ccccc3Sc3ccc(Cl)cc32)CC1 [Prochlorperazine dimaleate] | 10.4
36 | CCOc1nc2cccc(C(=O)O)c2n1Cc1ccc(-c2ccccc2-c2noc(=O)[nH]2)cc1 [Azilsartan] | 3.52
37 | O=C1CCc2ccc(OCCCCN3CCN(c4cccc(Cl)c4Cl)CC3)cc2N1 [Aripiprazole] | 8.28
38 | COc1cc(N)c(Cl)cc1C(=O)NC1CCN(CCCOc2ccc(F)cc2)CC1OC (stereo not given) [Cisapride] | 1.47
39 | CC(C)C(=O)Nc1ccc([N+](=O)[O-])c(C(F)(F)F)c1 [Flutamide] | -9.59
40 | Cc1ccc(-c2cc(C(F)(F)F)nn2-c2ccc(S(N)(=O)=O)cc2)cc1 [Celecoxib] | -5.35
